Consider eight molecules from PubChem BioAssay.

Assay [1] can be described thus: optical density shifts of acrAB sulA E. coli – strain DRC41, OD650, 48 h, E. coli filamentation inducer project, primary screen (AID 1152).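 Also: E. coli MC1000 strain DRC41 lacking acrAB efflux pump and sulA.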 The settings on record: higher = more signal, called active from +8 up or from −8 down.
Assay [2] is described as follows: probe aLefty1 binding on compound microarray – biochemical, small-molecule microarray, 635/667 nm fluorescence, primary screen (AID 1153).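 Also: score merges spot fluorescence with signal-to-noise ratio from the scanned slide images.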 As to conditions: higher = more signal.
A short description of assay [3]: plasmodial surface anion channel blockers, osmotic lysis – cell-based, P. falciparum Indochina, OD700, 1 h, primary screen (AID 1154). As to conditions: P. falciparum Indochina infected RBC osmotic lysis, higher = more signal, called active from +8 up or from −8 down.
Assay [4] is described as follows: plasmodial surface anion channel blockers, osmotic lysis – cell-based, P. falciparum Indochina, OD700, 2 h, primary screen (AID 1155).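 Also: lysis reports solute entry through the parasite surface anion channel PSAC.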 The settings on record: P. falciparum Indochina infected erythrocytes, higher = more signal, called active from +8 up or from −8 down.
Assay [5] is described as follows: changes in parasitized red cell lysis, either direction – P. falciparum Indochina, OD700, 3 h, PSAC antagonist project, primary screen (AID 1156). The settings on record: P. falciparum-infected erythrocytes, osmotic lysis, higher = more signal, called active from +8 up or from −8 down.
The nature of assay [6]: plasmodial surface anion channel blockers, osmotic lysis – cell-based, P. falciparum Indochina, OD700, 18 h, primary screen (AID 1157). The settings on record: P. falciparum Indochina infected erythrocytes, osmotic lysis OD700, 18 h; higher = more signal, called active from +8 up or from −8 down.
Assay [7] in a line: S6 kinase pathway phospho-S6 level changes – cell-based, A549, cytoblot, luminescence, serum-stimulated, primary screen (AID 1158).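 Also: serum-stimulated A549 lung adenocarcinoma cells; signal is phosphorylated S6 detected by cytoblot immunostaining with HRP secondary.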 The settings on record: 5 h, higher = more signal.
The target of assay [8] is NADPH oxidase 2 (Homo sapiens) (UniProt P04839). Put plainly: compounds shifting NOX2 Amplex Red fluorescence – cell-based, HEK293-NOX2, PMA-stimulated, NOX inhibitor project, primary screen (AID 1159). Also: test concentration not given here. The settings on record: 45 min, higher = more signal, called active from +8 up or from −8 down.
Assay [9] concerns the target NADPH oxidase 4 (Homo sapiens) (UniProt Q9NPH5). In words: compounds shifting NOX4 Amplex Red fluorescence – cell-based, HEK293-NOX4, tetracycline-induced, NOX inhibitor project, primary screen (AID 1160). The settings on record: HEK293-NOX4, Amplex Red H2O2 fluorescence, 45 min; higher = more signal, called active from +8 up or from −8 down.
In assay [10] the target is NADPH oxidase 5 (Homo sapiens) (UniProt Q96PH1). In words: compounds shifting NOX5 Amplex Red fluorescence – cell-based, HEK293-NOX5, NOX inhibitor project, primary screen (AID 1161). As to conditions: HEK293-NOX5, ionomycin, 45 min, higher = more signal.
Assay [11] is described as follows: compound effects on lung adenocarcinoma cell viability – A549, calcein-AM fluorescence, 48 h, basal, profiling panel (AID 1162). Also: test concentration not given here. The settings on record: higher = more signal.
Assay [12] in a line: compound effects on differentiated 3T3-L1 adipocyte viability – cell-based, 3T3-L1 adipocytes, calcein-AM fluorescence, 48 h, basal, profiling panel (AID 1163). Also: test concentration not given here. The settings on record: 3T3-L1 adipocytes viability, higher = more signal.
A short description of assay [13]: compound effects on hepatocellular carcinoma cell viability – HepG2, calcein-AM fluorescence, 48 h, basal, profiling panel (AID 1164). Also: test concentration not given here. The settings on record: higher = more signal.
Assay [14] can be described thus: compound effects on multiple myeloma cell viability – MM1S, calcein-AM fluorescence, 48 h, basal, profiling panel (AID 1165). Also: test concentration not given here. As to conditions: higher = more signal.
A short description of assay [15]: calcein-AM signal in unstimulated myeloma cells – cell-based, calcein-AM fluorescence, 48 h, PK04 Diversity Set, profiling panel (AID 1166).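 Also: cells grown under basal conditions without added stimulus; test concentration not given here.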 As to conditions: RPMI8226 myeloma viability, higher = more signal.
The nature of assay [16]: JC-1 mitochondrial signal, unstimulated HepG2 cells – cell-based, JC-1 fluorescence, 24 h, 100 nL compound, profiling panel (AID 1167). Also: test concentration not given here. As to conditions: HepG2 mitochondrial potential, higher = more signal.
The nature of assay [17]: JC-1 mitochondrial signal, unstimulated adipocytes – cell-based, JC-1 fluorescence, 3T3-L1 adipocytes, 24 h, 100 nL compound, profiling panel (AID 1168). Also: test concentration not given here. The settings on record: JC-1 mitochondrial fluorescence, higher = more signal, called active from +8 up or from −8 down.
Assay [18] can be described thus: JC-1 mitochondrial signal, unstimulated myeloma cells – cell-based, JC-1 fluorescence, RPMI8226, 24 h, 100 nL compound, profiling panel (AID 1169). Also: test concentration not given here. As to conditions: JC-1 mitochondrial potential fluorescence, higher = more signal.
Assay [19] in a line: JC-1 mitochondrial signal, unstimulated MM1S myeloma – cell-based, JC-1 fluorescence, 24 h, 100 nL compound, profiling panel (AID 1170). Also: test concentration not given here. The settings on record: MM1S mitochondrial potential, higher = more signal.
Assay [20] in a line: resazurin metabolic signal in A549 cells – cell-based, resazurin fluorescence, 24 h, PK04 Diversity Set, profiling panel (AID 1171). Also: test concentration not given here. The settings on record: A549 viability, higher = more signal, called active from +8 up or from −8 down.

Activity calls are given as the source filed them.

Sequence of NADPH oxidase 2 (Homo sapiens) (P04839 whole entry, looked up): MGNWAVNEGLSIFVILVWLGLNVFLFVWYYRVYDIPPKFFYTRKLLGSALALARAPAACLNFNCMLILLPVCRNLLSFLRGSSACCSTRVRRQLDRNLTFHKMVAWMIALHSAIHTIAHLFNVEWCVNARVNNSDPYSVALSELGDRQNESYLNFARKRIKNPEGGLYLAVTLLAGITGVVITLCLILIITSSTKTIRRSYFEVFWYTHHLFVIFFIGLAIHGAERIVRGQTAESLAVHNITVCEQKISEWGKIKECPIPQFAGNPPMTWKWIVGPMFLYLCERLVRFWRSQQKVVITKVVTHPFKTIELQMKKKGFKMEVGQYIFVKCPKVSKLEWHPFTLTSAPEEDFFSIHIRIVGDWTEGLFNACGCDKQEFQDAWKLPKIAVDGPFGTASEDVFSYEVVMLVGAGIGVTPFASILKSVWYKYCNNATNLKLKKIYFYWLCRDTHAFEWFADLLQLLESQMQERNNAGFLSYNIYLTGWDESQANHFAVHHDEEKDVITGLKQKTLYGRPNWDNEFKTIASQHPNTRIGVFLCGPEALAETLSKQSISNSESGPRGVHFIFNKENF
Sequence of NADPH oxidase 5 (Homo sapiens) (Q96PH1 whole entry, looked up): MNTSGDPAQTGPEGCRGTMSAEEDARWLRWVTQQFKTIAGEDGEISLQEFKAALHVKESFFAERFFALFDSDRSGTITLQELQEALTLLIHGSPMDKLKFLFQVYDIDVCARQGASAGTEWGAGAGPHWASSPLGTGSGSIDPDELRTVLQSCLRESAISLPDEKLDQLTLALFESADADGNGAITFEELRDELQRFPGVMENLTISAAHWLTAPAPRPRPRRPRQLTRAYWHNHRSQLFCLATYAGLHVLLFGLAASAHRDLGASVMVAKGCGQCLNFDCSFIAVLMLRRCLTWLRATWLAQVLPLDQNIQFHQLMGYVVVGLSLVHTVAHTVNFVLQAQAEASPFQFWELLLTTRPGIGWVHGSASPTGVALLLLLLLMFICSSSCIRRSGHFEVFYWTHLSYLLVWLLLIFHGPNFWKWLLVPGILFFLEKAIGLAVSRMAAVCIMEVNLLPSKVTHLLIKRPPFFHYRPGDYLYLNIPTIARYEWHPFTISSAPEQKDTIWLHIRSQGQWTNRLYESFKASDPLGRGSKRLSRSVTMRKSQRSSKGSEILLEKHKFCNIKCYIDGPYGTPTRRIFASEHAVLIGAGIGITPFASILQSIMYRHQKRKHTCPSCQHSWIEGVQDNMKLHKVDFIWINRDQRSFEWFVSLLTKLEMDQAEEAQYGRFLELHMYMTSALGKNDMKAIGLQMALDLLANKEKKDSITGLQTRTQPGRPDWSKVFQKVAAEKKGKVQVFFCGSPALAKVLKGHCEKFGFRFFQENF
Sequence of NADPH oxidase 4 (Homo sapiens) (Q9NPH5 whole entry, looked up): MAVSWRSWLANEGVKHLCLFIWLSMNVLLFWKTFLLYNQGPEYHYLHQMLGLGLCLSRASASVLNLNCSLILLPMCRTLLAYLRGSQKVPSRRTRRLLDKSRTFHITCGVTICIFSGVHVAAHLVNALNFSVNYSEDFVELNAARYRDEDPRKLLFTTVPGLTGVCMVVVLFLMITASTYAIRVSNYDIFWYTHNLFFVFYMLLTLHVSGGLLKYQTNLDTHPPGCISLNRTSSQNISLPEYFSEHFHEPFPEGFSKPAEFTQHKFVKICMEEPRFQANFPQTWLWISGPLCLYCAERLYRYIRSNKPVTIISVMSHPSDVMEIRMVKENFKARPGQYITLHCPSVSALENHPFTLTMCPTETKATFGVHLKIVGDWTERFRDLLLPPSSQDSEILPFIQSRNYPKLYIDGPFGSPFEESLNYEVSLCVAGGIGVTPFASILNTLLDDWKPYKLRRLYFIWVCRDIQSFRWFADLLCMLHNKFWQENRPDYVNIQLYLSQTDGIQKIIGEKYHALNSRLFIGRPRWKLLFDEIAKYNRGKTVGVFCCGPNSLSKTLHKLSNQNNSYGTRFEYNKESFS

Regarding `CO[C@@H]1COC(=O)[C@H](C)NC(=O)CC=C[C@@H](C)[C@H](NS(=O)(=O)c2ccc(C)cc2)COC(=O)CC=C[C@@H]1C`, the z-score in assay [1] was 0.117 (inactive); in assay [3], -0.697 (inactive); in assay [4], -0.207 (inactive); in assay [5], 0.0724 (inactive); in assay [6] it was -0.0387 (inactive); in [7], 0.225. Further, the z-score in assay [8] was 0.564 (inactive); in assay [9] it was 0.661 (inactive); in assay [10], 0.661; in assay [11], 0.286; in assay [12], 0.624; in assay [13], 0.129. For the same molecule, the z-score in assay [14] was 0.287; in assay [15] it was -0.0803; in [16], 0.596; in assay [17], 0.523 (inactive); in [18], -0.296; in assay [19], 0.203. Moreover, in [20], the z-score was 0.589 (inactive). Also, the composite z-score in assay [2] was -0.15.
With `CO[C@H]1COC(=O)CC=C[C@@H](C)COC(=O)[C@@H](C)NC(=O)CC=C[C@@H]1C`, the z-score in [1] was -0.414 (inactive); in [3], -0.401 (inactive); in assay [4] it was -0.599 (inactive); in assay [5] it was -0.768 (inactive); in assay [6] it was -0.872 (inactive); in assay [7], 2.57. For the same molecule, the z-score in assay [8] is -0.206 (inactive); in [9] it was 0.534 (inactive); in assay [10], 0.984; in [11] it was 0.43; in assay [12], 0.688; in assay [13] it was 1.37. For the same molecule, the z-score was 0.344 in assay [14]; 0.615 in assay [15]; 1.24 in [16]; 1.87 (inactive) in [17]; -0.258 in [18]; 1.52 in assay [19]. The z-score in assay [20] is 0.372 (inactive). Further, the composite z-score in [2] was -0.276.
For `COCCOC(=O)N1C(=O)[C@@]2(c3cc(C#CCCO)ccc31)[C@H](c1ccc(O)cc1)N1[C@H](c3ccccc3)[C@H](c3ccccc3)OC(=O)[C@H]1[C@@H]2C(=O)Nc1nc2ccccc2s1`, the z-score in [1] is 1.45 (inactive); in assay [3] it was 2.22 (inactive); in [4] it was 1.59 (inactive); in [5], 0.577 (inactive); in assay [6], 1.73 (inactive); in [7], 0.897. For the same molecule, the z-score in assay [8] was 0.928 (inactive); in assay [9] it was -0.161 (inactive); in assay [10] it was 1.21; in assay [11] it was 0.615; in assay [12] it was 1.62; in assay [13], -0.425. Moreover, the z-score is -0.24 in assay [14]; -1.53 in assay [15]; -3.45 in [16]; -2.22 (inactive) in [17]; -0.684 in assay [18]; -1.11 in assay [19]. The z-score in assay [20] is -0.192 (inactive). Moreover, the composite z-score in [2] stood at 0.345.
Take `C[C@@H]1CC[C@H]2C(=O)N3CCC[C@H]3C(=O)N2[C@H]1c1ccc(Br)cc1`: the z-score in assay [1] was 1.29 (inactive); in [3], 0.338 (inactive); in assay [4] it was -0.0391 (inactive); in assay [5], 0.363 (inactive); in assay [6] it was 0.444 (inactive); in assay [7], 0.349. The z-score in [8] was 0.607 (inactive); in assay [9] it was 0.296 (inactive); in assay [10] it was 0.764; in [11], 1.09; in assay [12], -0.0296; in [13], 0.0327. In addition, the z-score was 0.517 in [14]; 0.0262 in [15]; 0.412 in assay [16]; 1.02 (inactive) in assay [17]; -0.167 in assay [18]; 0.324 in [19]. The z-score in assay [20] is 0.673 (inactive). This molecule gave a composite z-score in [2] of -0.218.
Turning to `COc1ccc(CCNC(=O)[C@@]2(c3ccc([N+](=O)[O-])cc3)CC(=O)N(C(C)C)[C@@H]2c2ccc(CO)cc2)cc1`, the z-score in assay [1] is 1.6 (inactive); in [3], 4.07 (inactive); in [4], 0.208 (inactive); in assay [5] it was 1.44 (inactive); in assay [6], 0.621 (inactive); in [7], 0.54. For the same molecule, the z-score was 0.891 (inactive) in assay [8]; 0.433 (inactive) in assay [9]; 0.24 in assay [10]; 0.755 in [11]; 1.52 in [12]; -0.627 in assay [13]. In addition, the z-score in [14] is 0.701; in assay [15], 0.159; in [16] it was -0.0592; in assay [17], -0.209 (inactive); in assay [18] it was 1.05; in [19], 0.323. In addition, the z-score in assay [20] is 0.1 (inactive). For the same molecule, the composite z-score in assay [2] was -0.0353.
On to `CCCCO[C@H]1C[C@H]2C(Br)=C[C@@]1(CO)C(=O)[C@]21CO1`, for which the z-score in [1] was 2.71 (inactive); in [3], -0.789 (inactive); in assay [4], -1 (inactive); in assay [5], -0.269 (inactive); in assay [6], -2.44 (inactive); in assay [7], 1.69. Moreover, the z-score was -0.446 (inactive) in assay [8]; 0.493 (inactive) in assay [9]; 0.178 in [10]; 0.491 in assay [11]; 0.53 in assay [12]; -0.337 in assay [13]. Further, the z-score is -0.997 in assay [14]; -0.545 in [15]; 0.76 in [16]; 1.33 (inactive) in [17]; -1.12 in assay [18]; 0.149 in [19]. Also, the z-score in assay [20] is 0.6 (inactive). In addition, the composite z-score in assay [2] is -0.198.
With `CC(=O)NCCCC[C@@H]1NC(=O)[C@@H]2C[C@H](C(=O)NCCCCCCN(C)C)[C@H](c3ccc(O)cc3)N2C1=O`, the z-score was 1.03 (inactive) in assay [1]; 1.19 (inactive) in assay [3]; -1.12 (inactive) in assay [4]; -2.63 (inactive) in assay [5]; -2.32 (inactive) in assay [6]; -0.0253 in assay [7]. Further, the z-score in assay [8] is -0.498 (inactive); in [9] it was -1.45 (inactive); in assay [10] it was 0.253; in [11], -0.378; in assay [12] it was 1.28; in assay [13], -1.04. Besides, the z-score in assay [14] was -0.365; in assay [15], 0.495; in assay [16], 1.43; in [17], 0.957 (inactive); in [18], 0.641; in [19], 0.925. Besides, in assay [20], the z-score was 0.318 (inactive). The composite z-score in assay [2] was -0.0619.
In the case of `O=C1OCCC/C=C\[C@H]2OC34C=CCN(CCN5CCOCC5)C(=O)[C@H]3N(CCCCCO)C(=O)[C@@H]4C12` (stereo not given in full), the z-score in assay [1] was -0.938 (inactive); in [3], 1.07 (inactive); in assay [4], -0.314 (inactive); in assay [5], -0.566 (inactive); in assay [6], -0.525 (inactive); in [7], -0.768. Moreover, the z-score in assay [8] is 0.796 (inactive); in assay [9], -0.109 (inactive); in assay [10], 1.01; in assay [11], 0.739; in [12], 0.216; in [13] it was -0.123. Further, the z-score in [14] is 1.1; in assay [15] it was -0.0521; in assay [16] it was -1.04; in [17], 0.348 (inactive); in [18], 0.329; in assay [19] it was -0.102. For the same molecule, the z-score in assay [20] is -0.254 (inactive). The composite z-score in assay [2] is -0.0984.
